# Values without a mark were called inactive. Records with an inconclusive call do not appear. Where a call stands in place of a potency, no number is given. Calls of active or inactive are those of the source. Unless noted, calls follow the shape of the dose curve; as a rule, active = well fitted curve in the direction sought with a large enough effect in the repeat runs; inconclusive = weak or mixed curves; inactive = no such curve, though single readings can be large; an effect the other way counts as inactive or inconclusive.
# What was measured:
# [1] = qHTS assay to identify small molecule agonists of H2AX (AID 1224845; active = well fitted activation curve with a large enough effect in the signal ratio in the repeat runs, not every such curve was filed as active; the % refers to the signal ratio)
# Summary of the method: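 Wild-type CHO-K1 cells, plated overnight, exposed 3hr at 37C to 15 concentrations (0.76% DMSO final). Lysed, then HTRF anti-pH2AX (S139) cryptate and anti-H2AX-d2 antibodies, 24 hr room temperature; 665/620 nm emission read.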
# [2] = qHTS assay to identify small molecule agonists of the hypoxia (HIF-1) signaling pathway (AID 1224846; active = well fitted activation curve with a large enough effect in the signal ratio in the repeat runs, not every such curve was filed as active; the % refers to the signal ratio)
# Summary of the method: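 HRE-bla ME-180 beta-lactamase reporter cells in medium with 0.5% dialyzed FBS, pre-incubated 5 h then exposed to compounds 17 h at 37C, 5% CO2; reporter induction read with CCF4-AM FRET substrate.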
# [3] = qHTS assay to identify small molecule agonists of H2AX - cell viability counter screen (AID 1224847; calls by dose curve; also: top concentration of the series differs between compounds; nearly all actives have a fitted effect of over 30% in size)
# Summary of the method: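 CHO-K1 wt, 1000 cells/well, o/n 37C; cpds 15 conc, 3 h 37C, 0.76% DMSO; CellTiter-Glo, 30 min RT, luminescence.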
# [4] = qHTS assay to identify small molecule antagonists of the estrogen related receptor (ERR) signaling pathway from Tox21 library (AID 1224848); also: nearly all actives have a fitted effect of over 50% in size; also: potency is read from the fitted curve at half-maximal effect
# Summary of the method: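 Luminescent reporter read-out (ONE-Glo) from NTP's ERR cell line after 18 h treatment at 37 C with DMSO-dissolved Tox21 compounds; cells pre-plated 6 h beforehand at 2,000 per well.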
# [5] = qHTS assay to identify small molecule agonists of the estrogen related receptor (ERR) signaling pathway from Tox21 library (AID 1224849; calls by dose curve; also: nearly all actives have a fitted effect of over 15% in size); settings: ERR reporter cell line, ONE-Glo luciferase, 18 h; at 92.4 µM (top of the series) unless noted
# Summary of the method: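 ERR reporter cells (NTP line) pre-incubated 6 hours at 37 C, then exposed to compounds for 18 hours at 37 C. ONE-Glo luciferase luminescence was read after 30 minutes at room temperature.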
# [6] = qHTS RealTime-Glo MT Cell Viability Assay in HepG2 cells - 24 hour (AID 1224867); also: nearly all actives have a fitted effect of over 50% in size
# Summary of the method: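 Tox21 10K library screened in qHTS format on HepG2 cells carrying RealTime-Glo reagents. Compounds were added after a 5 h preincubation, and the luminescent signal from continuous culture was measured repeatedly during 40 h treatment.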
# [7] = qHTS RealTime-Glo MT Cell Viability Assay in HEK293 cells - 32 hour (AID 1224868); also: nearly all actives have a fitted effect of over 50% in size; also: potency is read from the fitted curve at half-maximal effect
# Summary of the method: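 Luminescence generated by NanoLuc from substrate produced by living HEK293 cells served as the viability signal. Each value reflects the reading at its stated time point during continuous 40 h compound exposure at 37 C.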
# [8] = A CellTox Green Cytotoxicity Assay to monitor cytotoxicity in HEK293 cells - 0 hour (AID 1224869); also: nearly all actives have a fitted effect of over 50% in size
# Summary of the method: (§1)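 HEK293 cells, 600/well, were preincubated 5 hours and then exposed to compounds at 37 C for up to 40 hours. A cell-impermeant cyanine dye staining dead-cell DNA was read by fluorescence at 0, 8, 16, 24, 32 and 40 h time points.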
# [9] = qHTS RealTime-Glo MT Cell Viability Assay in HepG2 cells - 40 hour (AID 1224870); also: nearly all actives have a fitted effect of over 50% in size
# Summary of the method: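 HepG2 cells (600/well) mixed with RealTime-Glo MT reagent, settled 5 h at 37 C/5% CO2 before compound addition. Nonlytic NanoLuc luminescence from viable-cell prosubstrate reduction read repeatedly during 40 h treatment at 37 C.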
# [10] = A CellTox Green Cytotoxicity Assay to monitor cytotoxicity in HEK293 cells - 40 hour (AID 1224871); also: nearly all actives have a fitted effect of over 45% in size
# Summary of the method: as §1
Structure (SMILES),Potency [1],outcome [2],Potency [3],Potency [4],"activity change, positive = activation [5]",Potency [6],Potency [7],Potency [8],Potency [9],Potency [10]
COC1CCC=CO1 (configuration not stated),inactive,inactive,inactive,inactive,5.99%,inactive,inactive,inactive,inactive,inactive
OCC(CO)n1cnc(-c2ccc(F)cc2)c1-c1ccnc(Oc2ccccc2)n1,inactive,inactive,inactive,27.3 µM (active),-29%,inactive,inactive,inactive,inactive,inactive
Nc1ccc(F)cc1,inactive,inactive,inactive,inactive,0.224%,inactive,inactive,inactive,inactive,–
CC(C)N=C=NC(C)C,inactive,inactive,inactive,inactive,2.53%,inactive,inactive,inactive,inactive,inactive
O=C1CC[C@@H](C(=O)O)N1,inactive,inactive,inactive,inactive,3.84% [at 42.5 µM],inactive,inactive,inactive,inactive,inactive
Cc1c[nH]c2ccccc12,inactive,inactive,inactive,inactive,0.349% [at 42.5 µM],inactive,inactive,inactive,inactive,inactive
O=C(O)CCS,inactive,inactive,inactive,inactive,4.53%,inactive,inactive,inactive,inactive,inactive
CC(C)CC(O)CC(C)C,inactive,inactive,inactive,inactive,2.06%,inactive,inactive,inactive,inactive,inactive
CN=C(N)NC(=O)Nc1c(C)cccc1C,inactive,inactive,inactive,inactive,-0.434% [at 42.5 µM],inactive,inactive,inactive,inactive,inactive
CCCOC(=O)c1c(Cl)c(Cl)c(Cl)c(Cl)c1C(=O)OCCC,inactive,inactive,inactive,inactive,6.22%,inactive,inactive,inactive,inactive,inactive
C1CCCCC1,inactive,inactive,inactive,inactive,7.76%,inactive,inactive,inactive,inactive,inactive
CCCCOC(=O)CCCCC(=O)OCCCC,inactive,inactive,inactive,inactive,-0.363%,inactive,inactive,inactive,inactive,inactive
COC(C)(C)OC,inactive,inactive,inactive,inactive,2.58%,inactive,inactive,inactive,inactive,inactive
CCC(CO)(CO)[N+](=O)[O-],inactive,inactive,inactive,inactive,1.64%,inactive,inactive,inactive,inactive,inactive
O=C(O)CN1C(=O)c2cccc3cccc(c23)C1=O,inactive,inactive,inactive,inactive,3.18% [at 42.5 µM],inactive,inactive,inactive,inactive,inactive
COC(=O)c1sccc1S(N)(=O)=O,inactive,inactive,inactive,inactive,0.3%,inactive,inactive,inactive,inactive,inactive
CCOC(=O)c1ccc(NC(=O)CN2CCCCC2)cc1,inactive,inactive,inactive,inactive,5.71% [at 42.5 µM],inactive,inactive,inactive,inactive,inactive
C=Cc1ccc(OC(C)=O)cc1,inactive,inactive,inactive,inactive,12.7%,inactive,inactive,inactive,inactive,–
[Cl][Nd]([Cl])[Cl],inactive,inactive,inactive,inactive,-6.02%,inactive,inactive,inactive,inactive,inactive
O=C1c2ccccc2C(=O)c2c(O)ccc(O)c21,inactive,inactive,inactive,inactive,-2.45%,inactive,inactive,inactive,inactive,–
CCCCCCCC(=O)OCCCCCC,inactive,inactive,inactive,inactive,-7.04%,inactive,3.47 µM (active),inactive,inactive,inactive
CC(C)COC(=O)COc1cc(Cl)c(Cl)cc1Cl,inactive,inactive,inactive,inactive,-0.133%,inactive,inactive,inactive,inactive,inactive

# — PubChem BioAssay (Tox21)
